# HIF-2a block = HIF-2a reporter inhibitors, primary screen, luminescence, 786-0 RCC cells; 786-0 RCC cells HIF-2a reporter, luciferase luminescence, overnight; inhibition, % at 18.8 µM; 360,000 tested, 0.72% active; AID 624352, 2012;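 active = inhibition of the luminescence signal of 40% or more relative to plate controls, in a single-dose primary screen at 18.75 µM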
# ABHD5-PLIN5 inh = ABHD5-PLIN5 interaction inhibitors, primary screen, cell lysate, split luciferase complementation, luminescence. Split G. princeps luciferase complementation, 4 h. AID 602281, 2012. 360,000 tested, 0.78% active. Perilipin-5 (Homo sapiens) + 1-acylglycerol-3-phosphate O-acyltransferase ABHD5 (Homo …. inhibition, % at 4 µM;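 active = inhibition above the mean inhibition across every tested compound plus 3 SD, cut at about 22% in these data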
# Target sequence (Q00G26 whole entry, looked up): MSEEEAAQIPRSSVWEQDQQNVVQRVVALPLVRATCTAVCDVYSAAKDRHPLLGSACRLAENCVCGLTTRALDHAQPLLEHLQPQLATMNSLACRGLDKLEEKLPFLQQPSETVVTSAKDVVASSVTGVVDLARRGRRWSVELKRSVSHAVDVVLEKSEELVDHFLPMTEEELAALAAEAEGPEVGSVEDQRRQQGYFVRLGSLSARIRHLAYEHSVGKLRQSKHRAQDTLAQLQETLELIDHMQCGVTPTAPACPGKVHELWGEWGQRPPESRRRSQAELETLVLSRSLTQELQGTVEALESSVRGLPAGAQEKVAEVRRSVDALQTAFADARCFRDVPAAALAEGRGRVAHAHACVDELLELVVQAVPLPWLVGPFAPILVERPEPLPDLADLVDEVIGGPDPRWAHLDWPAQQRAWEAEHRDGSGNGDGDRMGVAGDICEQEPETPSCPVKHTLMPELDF
# Target sequence (Q8WTS1 whole entry, looked up): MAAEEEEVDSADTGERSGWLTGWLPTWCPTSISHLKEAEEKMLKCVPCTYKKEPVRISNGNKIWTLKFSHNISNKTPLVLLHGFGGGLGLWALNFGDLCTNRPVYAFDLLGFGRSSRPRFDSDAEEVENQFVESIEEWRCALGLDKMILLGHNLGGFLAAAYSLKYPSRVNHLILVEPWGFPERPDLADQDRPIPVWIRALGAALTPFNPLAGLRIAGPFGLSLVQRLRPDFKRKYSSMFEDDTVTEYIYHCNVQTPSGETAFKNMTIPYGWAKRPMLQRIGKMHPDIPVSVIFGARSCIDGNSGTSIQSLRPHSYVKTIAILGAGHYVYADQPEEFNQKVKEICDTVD
# CF NFkB inh = inhibitors of PAF-induced NF-kB signaling, primary screen, cell-based, GFP fluorescence, uHTS. KKLEB NF-kB-GFP reporter, GFP fluorescence overnight. AID 588850, 2011. 360,000 tested, 0.86% active. inhibition, % at 5 µM;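 active = at least 50% inhibition at 5 µM, scaled per plate between neutral and stimulator controls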;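 also: PAF is a Pseudomonas aeruginosa culture filtrate used as stimulus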
# KKLEB tox = cytotoxicity in KKLEB CF airway cells, primary screen, cytotoxicity control for CF NF-kB inhibitor project, cell-based, uHTS, fluorescence assay plates | KKLEB CF airway cells viability, ATPlite luminescence, overnight; hits give low values; cells stimulated with P. aeruginosa culture filtrate | activity change (cytotoxicity), % at 5 µM | 360,000 tested, 0.36% active | AID 602141, 2011;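 active = corrected activity change at or below -50% at 5 µM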
# Peg3 prom inh = Peg3 promoter-driven luciferase inhibitors, primary screen, cell-based, HeLa, luciferase luminescence. inhibition, % at 20 µM. HeLa PEG-Prom luciferase reporter, overnight. 360,000 tested, 1.7% active;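 active = inhibition of at least 50% at 20 µM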
# Mdm2 MdmX PPI = inhibitors of human Mdm2-MdmX association, primary screen, cell-based, luminescence, split luciferase, SaOS-2, uHTS; Protein Mdm4 (Homo sapiens) + E3 ubiquitin-protein ligase Mdm2 (Homo sapiens), …; SaOS-2 split-luciferase Mdm2/MdmX complementation; inhibition, % at 8 µM; 330,000 tested, 3% active;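 active = inhibition of at least 50% at 8 µM in the primary screen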
# Mdm2 MdmX conf = Mdm2-MdmX complex disruptors, retested hits, confirmation, luminescence, single concentration; shares compounds with Mdm2 MdmX PPI; Mdm2-MdmX binding, luminescent assay; inhibition, % at 8 µM; 10,000 tested, 55% active; in the data active = inhibition above about 40%
# Full FLuc ctr = full-length luciferase signal inhibition, confirmation, counter-screen for Mdm2/MdmX interaction inhibitor project, cell-based, single concentration, SaOS-2; shares compounds with Mdm2 MdmX PPI; SaOS-2 full-length luciferase counterscreen, luminescence; inhibition, % at 8 µM; 6,200 tested, 77% active; AID 504607, 2011;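 active = mean inhibition at 8 µM reaching about 37%, which flags the compound as non-specific, limit read from the data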;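 also: p53-null SaOS-2 cells with luciferase driven by a doxycycline-inducible promoter; compound on cells about two nights before reading with doxycycline added after day one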
# Numbers stand for hits; n = inactive; x = no result shown. Shown are actives, neighbours in structure and some others; about 4.6% of the full set was active somewhere.
SMILES,HIF-2a block,ABHD5-PLIN5 inh,CF NFkB inh,KKLEB tox,Peg3 prom inh,Mdm2 MdmX PPI,Mdm2 MdmX conf,Full FLuc ctr
CN(C)CCCn1c(=O)n(CCc2ccccc2)c(=O)c2c3c(sc21)CCCCC3,n,n,n,n,101.1,77.0,n,x
O=C1N(c2ccccc2C(F)(F)F)OC1(Cc1ccccc1)c1ccccc1 (configuration not stated),n,n,n,n,58,92,67,52
[O-][n+]1cccc2c(Br)cc(Br)c(O)c21,n,n,n,n,n,51,n,x
O=C(Cc1ccc(Br)cc1)NCc1ccccc1,n,n,n,n,n,64,52,57
CN(C)S(=O)(=O)n1cc(/C=C(\NC(=O)c2ccccc2Cl)C(=O)N2CCOCC2)c2ccccc21,n,n,n,n,n,62,n,x
COc1ccc2[nH]c3c(c2c1)CCN1C(=O)C(CC(=O)NC(C)(C)C)C[C@H](C(=O)N2CCCCC2)[C@@]31C (some centres not stated),n,n,n,n,n,n,x,x
COc1ccc(CN(C(=O)c2ccco2)c2ccc(C)c(C)c2)cc1,n,n,n,n,n,58,57,60
C=CC[C@H](CC(=O)N(CCO)Cc1ccccc1)C(=O)NCCOC(=O)[C@H](CC=C)CC(=O)OC(C)(C)C,n,n,n,n,n,n,x,x
COc1ccc(NC(=O)/C(Cl)=C(/Cl)S(=O)Cc2ccc(Cl)cc2)cn1 (configuration not stated),97,96,87,-88,104,97,100,n
COc1ccc(/C=C/C(=O)c2oc3ccc(F)cc3c2C)cc1,n,n,n,n,n,n,x,x
COc1ccc(OC)c(CN2C(=O)CSCC2(C)C(=O)NCc2ccccc2)c1 (configuration not stated),n,n,x,x,x,x,x,x
O=C(N/N=C/C=C/c1ccccc1)c1n[nH]c2c1CCC2,n,n,n,n,n,63,56,95
COc1ccc(C=O)cc1Oc1nc(Cl)ncc1F,n,n,n,n,n,n,x,x
Cc1c(C(=O)Nc2ccc(F)cc2)oc2ccc(S(=O)(=O)N3CC(C)CC(C)C3)cc12 (configuration not stated),n,n,n,n,n,64,n,69
CCOc1ccccc1NC(=O)NNC(=O)c1ccc2ccccc2c1,n,n,n,n,n,60,50,83
CN(C)CCCNC(=S)NCC(c1ccc(Cl)cc1Cl)c1c[nH]c2ccccc12 (configuration not stated),n,n,n,n,103.3,88.8,64.5,n
O=C(NCc1nnnn1-c1ccc(F)cc1)c1ccc2c(c1)OCO2,n,n,n,n,n,x,x,x
COc1ccc(NC(=O)c2cc(CN3C(=O)c4ccccc4C3=O)ccc2OC)cn1,n,n,n,n,n,53,n,x
COc1ccc(-c2cc(C(=O)Nc3sc4c(c3C#N)CCCC4)c3ccccc3n2)cc1,n,n,n,n,n,x,x,x
Cc1ccccc1C(=O)O/N=C(\N)Cc1cccs1,n,n,n,n,n,100.3,91.6,114.5
COc1cccc(C(=O)Nc2nc(-c3ccc(S(=O)(=O)N4CCOCC4)cc3)cs2)c1,n,n,n,n,68.5,58.0,n,x
CCCCCCn1c2c(c(=N)c3c1CCC3)CCC2,n,n,n,n,n,67,60,39
COc1ccccc1N=Cc1c(C)c(C#N)c2[nH]c3ccccc3n2c1=O,n,n,n,n,n,n,x,x
CCN1CCN(Cc2ccc(NC(=O)c3cc(NC(=O)c4cncc(-c5cccs5)c4)cc(OC)c3)cc2C(F)(F)F)CC1,n,n,n,n,n,97,n,58
O=C(Cc1ccc(Cl)cc1)Nc1ccc(-c2cc3ccccc3oc2=O)c(Cl)c1,n,n,n,n,n,59,62,52
SMILES,HIF-2a block,ABHD5-PLIN5 inh,CF NFkB inh,KKLEB tox,Peg3 prom inh,Mdm2 MdmX PPI,Mdm2 MdmX conf,Full FLuc ctr
COC(=O)C1=C(C)N(Cc2ccccc2)C(=NCCCCO)N[C@H]1c1ccccc1,x,x,x,x,x,n,x,x
COc1ccc2c(c1)-c1c(sn(-c3ccc(OC)c(OC)c3)c1=S)C(C)(C)N2,n,n,n,n,n,55,n,x
Cc1ccc(S(=O)(=O)N2C[C@H]3[C@H]4C(=O)N(c5ccccc5)C(=O)[C@H]4C[C@H](OC(=O)NCc4ccccc4)[C@@]3(O)C2)cc1,n,n,n,n,n,x,x,x
O=C(OCn1ncc(Br)c(Br)c1=O)c1ccccc1Cl,92,n,91,-96,106,99,98,n
COc1cc(/C=C2/C(=O)N(C)C(=S)N2C)ccc1OCc1cccc(F)c1,n,n,n,n,n,88,n,x
CC(C)CNC(=O)C(=O)NCC1OCCCN1S(=O)(=O)c1cccs1 (configuration not stated),n,n,n,n,n,n,x,x
COc1ccccc1NC(=O)c1cnc(Nc2ccccc2OC)c2ccccc12,n,n,n,n,n,52,58,66
C=CCN(c1ccccc1)S(=O)(=O)c1cc2c(cc1C)NC(=O)CO2,n,n,n,n,n,n,x,x
CCNc1ccc(C(=O)OCC)cc1NC(=O)c1cccc(N(C)C)c1,n,n,n,n,n,57.9,54.4,65.4
CC(C)N(Cc1ccccc1)C(=O)COC(=O)c1cc(S(=O)(=O)N(C)C)ccc1N1CCCC1,n,n,n,n,n,n,x,x
NS(=O)(=O)c1ccc(CNC(=O)Cc2ccc(S(=O)(=O)N3CCOCC3)s2)cc1,n,n,n,n,n,n,x,x
CCOC(=O)CSc1cccc2cccnc12,n,n,n,n,n,77,n,x
Cc1ccccc1CN1C[C@H]2CON(C)[C@H]2C[C@H]1c1cccc(Br)c1,n,n,n,n,n,x,x,x
